Results published in PubChem BioAssay.
Values joined by “and” are separate entries in the source; they are usually repeats but may differ in a detail not shown here. Equal values may be shown once. Some structures have more than one record in an assay (separate samples or runs), and their calls can disagree. Active and inactive are the calls of the source.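 The calls were made as follows, unless noted: active = thallium flux through the channel raised or lowered by more than 3 SD from vehicle-only wells, actives on both sides; inactive = the rest.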

Tests used:
[1] = tested on: Hepatitis C virus NS3 helicase; assay: HCV NS3 helicase inhibitors, primary screen, biochemical, fluorescence polarization, NIH Clinical Collection (AID 743270; call rule not given here); conditions: NS3 helicase binding to Cy5-dT15 DNA, stronger effect = higher value, concentration not given here
[2] = molecular target: Single-stranded DNA-binding protein (Escherichia coli (strain K12)) (UniProt P0AGE0); assay: E. coli SSB displacement from DNA, counter-screen for HCV NS3 helicase inhibitor project, biochemical, fluorescence polarization, NIH Clinical Collection (AID 743271; in the data active = inhibition above about 28%); conditions: stronger effect = higher value, concentration not given here
[3] = fluorescence interference in NS3h assay format, artefact control for HCV NS3 helicase inhibitor project, biochemical, NIH Clinical Collection (AID 743272; call rule not given here;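 also: HCV NS3 helicase with a Cy5 labelled single stranded DNA probe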); conditions: fluorescence interference counterscreen, stronger effect = lower value
[4] = stimulators of nuclear beta-catenin in C2C12, primary screen, imaging, WNT3A-conditioned medium, mouse C2C12, NPC library (AID 1117326; in the data active = nuclear beta-catenin stimulation mostly above about 4.2%, no sharp cut-off; inactive = mostly below about 10%); conditions: stronger effect = higher value
[5] = stimulators of insulin release from INS-1E, primary screen, cell-based, 5 mM glucose, NPC library (AID 1117329;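 active = compound raises insulin release from rat beta cells at 5 mM glucose, no numeric limit stated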); conditions: rat INS-1E insulin secretion, at 10 µM, stronger effect = higher value
[6] = growth inhibition of GSK3B-pretreated HCT116 cells – cell-based, CellTiter-Glo, 0.2 to 20 µM (AID 1117336;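 active = compounds lowering colon cancer cell viability after pretreatment blocking the GSK3B kinase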); conditions: HCT116 viability after GSK3B inhibitor, at 20 µM, stronger effect = higher value
[7] = inhibition of endothelial tube formation, primary screen, imaging, VEGF stimulated, CD31 staining, tube area, NPC library (AID 1117340;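 active = compound that reduces growth-factor-driven endothelial tube area in a mixed cell culture, no cutoff stated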); conditions: VEGF-stimulated ADSC/ECFC co-culture, at 10 µM, stronger effect = higher value
[8] = glucagon-like peptide 1 release enhancers, primary assay, NCI-H716 cell line, NPC library (AID 1117341;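 active = compound raises GLP1 secretion from the human gut endocrine cells, with no numeric limit stated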); conditions: NCI-H716 cells, at 10 µM, stronger effect = higher value
[9] = HCT116 colon cancer cell growth inhibition, primary screen, CellTiter-Glo luminescence, NPC library (AID 1117342;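 active = compounds that lower survival of HCT116 colon cancer cells in the luminescence readout, no numeric limit stated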); conditions: at 20 µM (top of the series)
[10] = CellTiter-Glo luminescent readout of SW480 viability loss, NPC library primary (AID 1117343;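 active = compounds that lower viability of the colon cancer cells in the luminescence readout, with no numeric limit stated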); conditions: CellTiter-Glo luminescence; at 20 µM (top of the series)
[11] = decreased DLD-1 cellular survival, CellTiter-Glo luminescent readout, NPC compound collection, primary HTS (AID 1117346;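 active = compounds that lower survival of DLD-1 colon cancer cells in the luminescence readout, no cutoff given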); conditions: DLD-1 viability, CellTiter-Glo luminescence; at 20 µM (top of the series)
[12] = molecular target: 6-phosphogluconate dehydrogenase, decarboxylating (Homo sapiens) (UniProt P52209); assay: 6PGD enzyme inhibitors, primary screen, biochemical, human, recombinant enzyme, NADPH absorbance (AID 1159550;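 active = at least 20% inhibition of 6-phosphogluconate dehydrogenase activity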); conditions: recombinant 6PGD, NADPH absorbance 341 nm; at 10 µM; stronger effect = higher value
6-phosphogluconate dehydrogenase, decarboxylating (Homo sapiens), sequence (P52209 whole entry, looked up): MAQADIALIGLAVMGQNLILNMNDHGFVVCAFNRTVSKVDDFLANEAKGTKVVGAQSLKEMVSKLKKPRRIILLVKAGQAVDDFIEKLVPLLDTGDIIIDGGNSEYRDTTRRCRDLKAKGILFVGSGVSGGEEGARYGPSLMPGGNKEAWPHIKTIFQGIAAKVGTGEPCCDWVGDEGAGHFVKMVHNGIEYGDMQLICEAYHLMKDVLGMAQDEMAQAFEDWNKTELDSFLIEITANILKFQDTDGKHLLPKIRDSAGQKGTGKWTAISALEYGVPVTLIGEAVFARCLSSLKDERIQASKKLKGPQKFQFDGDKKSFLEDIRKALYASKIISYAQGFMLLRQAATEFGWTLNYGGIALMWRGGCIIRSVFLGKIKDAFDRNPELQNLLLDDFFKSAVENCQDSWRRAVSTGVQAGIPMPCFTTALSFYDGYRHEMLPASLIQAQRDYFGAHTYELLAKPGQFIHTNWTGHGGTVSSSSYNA

[13] = differential killing of epithelial or mesenchymal cells, primary screen, imaging, PC-3E GFP, TEM4-18 mCherry, co-culture (AID 1345086;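 active = compounds killing one labelled cell type while sparing the other, by normalised counts and ratio limits, not self-fluorescent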;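 as to all read-outs here: cells exposed to compound for 72 h before imaging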;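 as to red/green cell ratio (normalised): normalised mesenchymal count divided by normalised epithelial count so high means epithelial killing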); conditions: imaging cell counts, at 1 µM; for red/green cell ratio (normalised): actives lie on both sides, counts scaled to control wells, 1 = unselective
[14] = survival rescue of mitochondrial mutant cells in low glucose, primary screen, MELAS cybrids, Rieske KO mouse fibroblasts, CellTiter-Glo (AID 1508586;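 active = mean z-score across replicates of 1.96 or higher in either the MELAS or the Rieske mutant cell line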;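 also: z relative to plate mean and SD of compound and empty wells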)
[15] = molecular target: NAD(+) hydrolase SARM1 (Homo sapiens) (UniProt Q6SZW1); assay: SARM1 TIR NADase inhibitors, cell lysate, NAD-Glo luminescence (AID 1508614;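 active = compound whose remaining NAD level is above about 45 nM, limit read from the data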;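 also: higher remaining NAD means stronger inhibition of SARM1 NADase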); conditions: SAM-TIR HEK293T lysate NADase, at 1 µM, stronger effect = higher value
NAD(+) hydrolase SARM1 (Homo sapiens), sequence (Q6SZW1 whole entry, looked up, the tested form may be a part): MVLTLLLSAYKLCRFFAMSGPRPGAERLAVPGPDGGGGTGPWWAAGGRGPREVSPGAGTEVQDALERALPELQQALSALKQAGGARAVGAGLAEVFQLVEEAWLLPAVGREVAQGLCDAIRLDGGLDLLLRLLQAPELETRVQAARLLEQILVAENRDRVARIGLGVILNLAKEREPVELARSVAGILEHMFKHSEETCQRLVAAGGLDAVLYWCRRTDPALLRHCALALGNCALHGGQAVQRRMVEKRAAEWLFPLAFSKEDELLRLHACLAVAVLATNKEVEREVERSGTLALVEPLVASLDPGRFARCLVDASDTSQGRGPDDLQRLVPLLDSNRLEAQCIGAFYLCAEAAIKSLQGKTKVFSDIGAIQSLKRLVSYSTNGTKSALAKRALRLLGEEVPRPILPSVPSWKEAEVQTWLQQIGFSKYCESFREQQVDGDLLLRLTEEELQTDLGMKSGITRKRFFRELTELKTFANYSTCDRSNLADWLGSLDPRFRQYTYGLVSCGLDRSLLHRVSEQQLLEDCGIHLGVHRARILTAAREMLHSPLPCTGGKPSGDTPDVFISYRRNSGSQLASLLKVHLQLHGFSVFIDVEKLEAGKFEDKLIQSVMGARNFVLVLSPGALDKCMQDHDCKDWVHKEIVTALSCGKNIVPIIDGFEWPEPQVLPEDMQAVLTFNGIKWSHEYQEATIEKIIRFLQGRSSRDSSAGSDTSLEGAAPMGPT

[16] = molecular target: Mitogen-activated protein kinase 7 (Homo sapiens) (UniProt Q13164); assay: ERK5 transactivation activators in reporter cells, primary screen, cell-based, HTS (AID 1508626;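 active = luciferase signal above three times the same-plate solvent-only control wells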;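 also: luciferase driven by Gal4-ERK5 fusion binding five Gal4 sites before minimal TATA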); conditions: HeLa Gal4-ERK5 transactivation, 18 h, at 5 µM, stronger effect = higher value
Mitogen-activated protein kinase 7 (Homo sapiens), sequence (Q13164 whole entry, looked up, the tested form may be a part): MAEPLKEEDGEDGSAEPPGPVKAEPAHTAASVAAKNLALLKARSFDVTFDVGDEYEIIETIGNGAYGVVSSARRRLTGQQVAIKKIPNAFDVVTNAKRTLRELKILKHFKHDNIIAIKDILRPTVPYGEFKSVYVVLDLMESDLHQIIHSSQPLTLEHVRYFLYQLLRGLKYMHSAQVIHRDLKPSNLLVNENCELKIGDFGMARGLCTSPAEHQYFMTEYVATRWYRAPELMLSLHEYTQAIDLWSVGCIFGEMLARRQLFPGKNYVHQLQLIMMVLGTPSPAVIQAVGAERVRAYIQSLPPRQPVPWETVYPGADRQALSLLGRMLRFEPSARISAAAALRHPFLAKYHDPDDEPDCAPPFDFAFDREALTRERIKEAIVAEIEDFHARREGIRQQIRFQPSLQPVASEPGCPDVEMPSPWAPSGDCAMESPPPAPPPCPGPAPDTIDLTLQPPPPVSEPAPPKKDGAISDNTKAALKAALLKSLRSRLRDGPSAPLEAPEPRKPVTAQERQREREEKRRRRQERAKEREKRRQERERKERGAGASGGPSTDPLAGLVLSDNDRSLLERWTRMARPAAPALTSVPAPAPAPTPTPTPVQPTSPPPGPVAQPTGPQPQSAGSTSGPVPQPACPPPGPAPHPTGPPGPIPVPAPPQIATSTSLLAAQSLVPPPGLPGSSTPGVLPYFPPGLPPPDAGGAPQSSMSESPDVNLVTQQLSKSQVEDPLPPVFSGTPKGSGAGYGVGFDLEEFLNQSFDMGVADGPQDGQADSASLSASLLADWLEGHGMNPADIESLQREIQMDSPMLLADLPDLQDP

[17] = tested on: F380Y; assay: modulators of BK channel variants, profiling panel, selectivity assay, cell-based, U2OS BacMam, thallium flux, beta subunits (AID 1259406); conditions: at 30 µM;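 also: initial slope of Thallos dye fluorescence rise after thallium is added; log ratio against the mean of 0.3% DMSO vehicle wells on the same plate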
[18] = tested on: F380Y/beta2Delta; assay: as above; conditions: at 30 µM
[19] = molecular target: Calcium-activated potassium channel subunit alpha-1 (Homo sapiens) + Leucine-rich repeat-containing protein 26 (Homo sapiens) (UniProt Q12791+Q2I0M4); assay: as above; conditions: F380Y/Slo1WT/gamma1, at 30 µM
Calcium-activated potassium channel subunit alpha-1 (Homo sapiens) + Leucine-rich repeat-containing protein 26 (Homo sapiens), sequence (Q2I0M4 whole entry, looked up, one chain of several): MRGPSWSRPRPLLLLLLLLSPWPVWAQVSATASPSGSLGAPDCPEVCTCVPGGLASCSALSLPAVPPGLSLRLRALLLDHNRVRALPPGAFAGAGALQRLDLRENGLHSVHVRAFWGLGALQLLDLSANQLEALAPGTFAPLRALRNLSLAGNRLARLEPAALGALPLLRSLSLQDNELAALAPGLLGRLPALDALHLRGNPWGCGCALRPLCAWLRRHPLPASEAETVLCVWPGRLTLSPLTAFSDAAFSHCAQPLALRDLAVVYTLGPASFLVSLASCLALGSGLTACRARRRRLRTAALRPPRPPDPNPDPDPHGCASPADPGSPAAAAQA

[20] = sensitizers of A549 cells to miR-34 induction, primary screen, imaging, A549 dox-inducible miR-34, nuclei and caspase counts (AID 1347080;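 active = compounds whose cell count with miR-34 switched on is under 0.7 times the count with it off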); conditions: A549 miR-34 inducible, Hoechst nuclei count, 48 h
[21] = measured here: epithelial PC-3E GFP cell survival
[22] = measured here: mesenchymal TEM4-18 mCherry cell survival
[23] = MELAS cybrid survival, CellTiter-Glo 48 h, stronger effect = higher value
[24] = Rieske KO mouse fibroblast survival, CellTiter-Glo 72 h
[25] = stronger effect = lower value, cell number ratio, induced over uninduced
[26] = measured here: relative caspase fold change +Dox/-Dox
[27] = measured here: total cells with miR-34 induction, stronger effect = lower value
[28] = measured here: total cells without miR-34 induction

CCN(CC)CC(=O)Nc1c(C)cccc1C
inactive: inhibition [1] -1.98% | inhibition [2] -0.87% | fluorescence ratio [3] 0.96 | nuclear beta-catenin stimulation ([4]; at 10 µM) -0.4% | insulin secretion stimulation [5] -1.4% | viability decrease [6] -9.9% | tube area decrease [7] 9.2% | GLP1 secretion stimulation [8] 0.9% | inhibition of viability [9] -5.2% | viability decrease (inhibition) [10] -0.2% | viability decrease (inhibition) [11] 0.45% | inhibition [12] -1.54% | red/green cell ratio (normalised) [13] 1.11 | z-score [14, 23] -0.329 and 0.222 and 0.215 | remaining NAD [15] 10 nM | luciferase signal [16] 48 AU | log fold change Tl+ flux [17] 0.00448 | log fold change Tl+ flux [18] -0.0588 | log fold change Tl+ flux [19] 0.0193
0.8%: nuclear beta-catenin stimulation ([4]; stimulation, at 2 µM)
1.01: normalised cell number [13, 21]
-0.148 and 0.143 and 0.303: z-score [14, 24]
1.12: normalised cell number [13, 22]

O=C1N=C(O)CN1/N=C/c1ccc(-c2ccc([N+](=O)[O-])cc2)o1
0.247: z-score [14, 24]
active: inhibition of viability [9] 20.3%
1.02: normalised cell number [13, 21]
1.1: normalised cell number [13, 22]
inactive: nuclear beta-catenin stimulation ([4]; at 10 µM) 4.1% | insulin secretion stimulation [5] 2.6% | viability decrease [6] 9.2% | tube area decrease [7] -8.8% | GLP1 secretion stimulation [8] 1.9% | viability decrease (inhibition) [10] -30.5% | viability decrease (inhibition) [11] 5% | inhibition [12] 13.4% | red/green cell ratio (normalised) [13] 1.07 | z-score [14, 23] 0.073 | remaining NAD [15] 10 nM | luciferase signal [16] 156 AU
4.2%: nuclear beta-catenin stimulation ([4]; stimulation, at 2 µM)

NC(N)=NC(=O)c1nc(Cl)c(N)nc1N
0.245 and 0.664 and 0.681: z-score [14, 24]
-2%: nuclear beta-catenin stimulation ([4]; stimulation, at 2 µM)
1.1: normalised cell number [13, 22]
1.29: normalised cell number [13, 21]
inactive: inhibition [1] 6.73% | inhibition [2] 13.8% | fluorescence ratio [3] 0.9 | nuclear beta-catenin stimulation ([4]; at 10 µM) 0.7% | insulin secretion stimulation [5] 4.35% | viability decrease [6] 3.2% | tube area decrease [7] 1.1% | GLP1 secretion stimulation [8] 2% | inhibition of viability [9] 3% | viability decrease (inhibition) [10] 1.8% | viability decrease (inhibition) [11] -11.5% | inhibition [12] 7.13% | red/green cell ratio (normalised) [13] 0.85 | z-score [14, 23] -0.14 and -0.352 and 0.738 | remaining NAD [15] 10 nM | luciferase signal [16] 44 AU | log fold change Tl+ flux [17] -0.00821 | log fold change Tl+ flux [18] -0.0347 | log fold change Tl+ flux [19] 0.0238

COc1cc2nc(N3CCN(C(=O)c4ccco4)CC3)nc(N)c2cc1OC
active: nuclear beta-catenin stimulation ([4]; at 10 µM) 47.5% | viability decrease [6] 80.9% | viability decrease (inhibition) [10] 120% | viability decrease (inhibition) [11] 78.7%
inactive: insulin secretion stimulation [5] 0.2% | tube area decrease [7] -2.7% | GLP1 secretion stimulation [8] 9.5% | inhibition of viability [9] 46.9% | inhibition [12] 8.49% | red/green cell ratio (normalised) [13] 1.27 | remaining NAD [15] 10 nM | luciferase signal [16] 128 AU | log fold change Tl+ flux [17] 0.00597 | log fold change Tl+ flux [18] -0.00919 | log fold change Tl+ flux [19] 0.00974
2.19 and 0.838: z-score [14, 24]
1.25: normalised cell number [13, 22]
7.8%: nuclear beta-catenin stimulation ([4]; stimulation, at 2 µM)
0.98: normalised cell number [13, 21]
1.14 and 0.169 (inactive): z-score [14, 23]

C=CCCCCCCCCC(=O)O
13300: cell count [20, 28]
11700: cell count [20, 27]
1.02: normalised cell number [13, 21]
0.8% and -1.5%: nuclear beta-catenin stimulation ([4]; stimulation, at 2 µM)
inactive: nuclear beta-catenin stimulation ([4]; at 10 µM) -0.1% and -2.1% | insulin secretion stimulation [5] -1.7% and 0.4% | viability decrease [6] -6.75% and -111% | tube area decrease [7] 3.3% and 1.9% | GLP1 secretion stimulation [8] 1.3% and -1.9% | inhibition of viability [9] 0.2% and 0.1% | viability decrease (inhibition) [11] 14.5% and 8% | red/green cell ratio (normalised) [13] 0.93 | fold change [20, 25] 0.879 | remaining NAD [15] 10 nM | luciferase signal [16] 20 AU
69.8% (active) and 6.3% (inactive): viability decrease (inhibition) [10]
4.79: fold change [20, 26]
0.95: normalised cell number [13, 22]

CCCN1C[C@H](CSC)C[C@@H]2c3cccc4[nH]cc(c34)C[C@H]21
1.25: normalised cell number [13, 22]
inactive: inhibition [1] 1.53% | inhibition [2] 10.6% | fluorescence ratio [3] 1 | nuclear beta-catenin stimulation ([4]; at 10 µM) 0.2% | insulin secretion stimulation [5] 3.5% | viability decrease [6] 20.2% | tube area decrease [7] -5.3% | GLP1 secretion stimulation [8] 5.1% | inhibition of viability [9] 45.7% | viability decrease (inhibition) [10] -2.1% | viability decrease (inhibition) [11] 7.8% | inhibition [12] 0.728% | red/green cell ratio (normalised) [13] 1.38 | z-score [14, 23] 0.448 and 0.276 | remaining NAD [15] 10 nM | luciferase signal [16] 40 AU | log fold change Tl+ flux [17] -0.0179 | log fold change Tl+ flux [18] 0.0229 | log fold change Tl+ flux [19] -0.0185
-0.203 and -0.419: z-score [14, 24]
0.91: normalised cell number [13, 21]
-1.1%: nuclear beta-catenin stimulation ([4]; stimulation, at 2 µM)

C#C[C@]1(O)CC[C@H]2[C@@H]3CCC4=Cc5oncc5C[C@]4(C)[C@H]3CC[C@@]21C
inactive: inhibition [1] -3.18% | inhibition [2] 4.1% | fluorescence ratio [3] 1.01 | nuclear beta-catenin stimulation ([4]; at 10 µM) -0.9% | insulin secretion stimulation [5] 1.9% | tube area decrease [7] 15% | GLP1 secretion stimulation [8] 1.4% | inhibition [12] 14% | fold change [20, 25] 0.976 and 0.855 and 0.842 | z-score [14, 23] -0.753 and -0.503 | remaining NAD [15] 10 nM | luciferase signal [16] 32 AU | log fold change Tl+ flux [17] -0.00831 | log fold change Tl+ flux [18] -0.066 | log fold change Tl+ flux [19] 0.00932
7330 and 8240 and 7200: cell count [20, 28]
0%: nuclear beta-catenin stimulation ([4]; stimulation, at 2 µM)
-0.343 and -0.0493: z-score [14, 24]
active: viability decrease [6] 76.5% | inhibition of viability [9] 82.4% | viability decrease (inhibition) [10] 84.4% | viability decrease (inhibition) [11] 75.7%
3.35 and 1.24 and 1.49: fold change [20, 26]
7160 and 7050 and 6060: cell count [20, 27]
